According to the supplement of paper PMC4466140:

Columns and labels:
Assay in all cases: SPOT peptide array binding signal intensity (averaged, normalized) (arbitrary units (background-subtracted, floor 0; scale differs between SH3 domains)); higher = stronger binding of the SH3 domain to the peptide
CaNbp2 = molecular target: CaNbp2
Outline: (§1)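 E. coli BL21(DE3) was used to express GST-fused SH3 domains from four yeast species, which were then purified on glutathione Sepharose. These were incubated at 10 μg/ml in TBS-based blocking buffer overnight at 4°C on cellulose membranes carrying synthetic 15-mer peptides, in which cysteines were replaced by serines. Binding signal is the replicate average of normalized, background-subtracted spot intensity, in arbitrary units that differ between domains.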

CaRvs167 = molecular target: CaRvs167
Outline: as §1

CaRvs167-3 = molecular target: CaRvs167-3
Outline: as §1

CaSho1 = molecular target: CaSho1
Outline: as §1

CaSla1-D1-D2 = molecular target: CaSla1-D1-D2
Outline: as §1

CaSla1-D3 = molecular target: CaSla1-D3
Outline: as §1

ScAbp1 = molecular target: ScAbp1
Outline: as §1

ScBbc1 = molecular target: ScBbc1
Outline: as §1

ScBem1-D1 = molecular target: ScBem1-D1
Outline: as §1

ScBzz1-D1 = molecular target: ScBzz1-D1
Outline: as §1

ScBzz1-D2 = molecular target: ScBzz1-D2
Outline: as §1

ScCyk3 = molecular target: ScCyk3
Outline: as §1

ScFus1 = molecular target: ScFus1
Outline: as §1

ScHof1 = molecular target: ScHof1
Outline: as §1

ScHse1 = molecular target: ScHse1
Outline: as §1

ScLsb1 = molecular target: ScLsb1
Outline: as §1

ScLsb2 = molecular target: ScLsb2
Outline: as §1

ScLsb3 = molecular target: ScLsb3
Outline: as §1

ScLsb4 = molecular target: ScLsb4
Outline: as §1

ScMyo3 = molecular target: ScMyo3
Outline: as §1

ScMyo5 = molecular target: ScMyo5
Outline: as §1

ScNbp2 = molecular target: ScNbp2
Outline: as §1

ScPex13 = molecular target: ScPex13
Outline: as §1

ScRvs167 = molecular target: ScRvs167
Outline: as §1

ScSho1 = molecular target: ScSho1
Outline: as §1

ScSla1-D1-D2 = molecular target: ScSla1-D1-D2
Outline: as §1

ScSla1-D3 = molecular target: ScSla1-D3
Outline: as §1

SpAbp1-D1 = molecular target: SpAbp1-D1
Outline: as §1

SpBbc1 = molecular target: SpBbc1
Outline: as §1

SpBzz1-D1 = molecular target: SpBzz1-D1
Outline: as §1

SpBzz1-D2 = molecular target: SpBzz1-D2
Outline: as §1

SpCyk3 = molecular target: SpCyk3
Outline: as §1

SpHof1 = molecular target: SpHof1
Outline: as §1

SpHof1-2 = molecular target: SpHof1-2
Outline: as §1

SpHof1-3 = molecular target: SpHof1-3
Outline: as §1

SpHse1 = molecular target: SpHse1
Outline: as §1

SpLsb1 = molecular target: SpLsb1
Outline: as §1

SpLsb4 = molecular target: SpLsb4
Outline: as §1

SpMyo1 = molecular target: SpMyo1
Outline: as §1

SpNbp2 = molecular target: SpNbp2
Outline: as §1

SpPex13 = molecular target: SpPex13
Outline: as §1

SpRvs167 = molecular target: SpRvs167
Outline: as §1

SpSla1-D1-D2 = molecular target: SpSla1-D1-D2
Outline: as §1

SpSla1-D3 = molecular target: SpSla1-D3
Outline: as §1

AgAbp1 = molecular target: AgAbp1
Outline: as §1

AgBbc1 = molecular target: AgBbc1
Outline: as §1

AgBem1-D1 = molecular target: AgBem1-D1
Outline: as §1

AgBzz1-D1 = molecular target: AgBzz1-D1
Outline: as §1

AgBzz1-D2 = molecular target: AgBzz1-D2
Outline: as §1

AgCyk3 = molecular target: AgCyk3
Outline: as §1

AgFus1 = molecular target: AgFus1
Outline: as §1

AgHof1 = molecular target: AgHof1
Outline: as §1

AgHse1 = molecular target: AgHse1
Outline: as §1

AgLsb1 = molecular target: AgLsb1
Outline: as §1

AgLsb4 = molecular target: AgLsb4
Outline: as §1

AgMyo5 = molecular target: AgMyo5
Outline: as §1

AgNbp2 = molecular target: AgNbp2
Outline: as §1

AgRvs167 = molecular target: AgRvs167
Outline: as §1

AgSho1 = molecular target: AgSho1
Outline: as §1

AgSla1-D1-D2 = molecular target: AgSla1-D1-D2
Outline: as §1

AgSla1-D3 = molecular target: AgSla1-D3
Outline: as §1

CaAbp1-D1 = molecular target: CaAbp1-D1
Outline: as §1

CaAbp1-D2 = molecular target: CaAbp1-D2
Outline: as §1

CaBbc1 = molecular target: CaBbc1
Outline: as §1

CaBem1-D1 = molecular target: CaBem1-D1
Outline: as §1

CaBzz1-D1 = molecular target: CaBzz1-D1
Outline: as §1

CaBzz1-D2 = molecular target: CaBzz1-D2
Outline: as §1

CaCyk3 = molecular target: CaCyk3
Outline: as §1

CaFus1 = molecular target: CaFus1
Outline: as §1

CaHof1 = molecular target: CaHof1
Outline: as §1

CaHse1 = molecular target: CaHse1
Outline: as §1

CaLsb1 = molecular target: CaLsb1
Outline: as §1

CaLsb4 = molecular target: CaLsb4
Outline: as §1

CaMyo5 = molecular target: CaMyo5
Outline: as §1

LKQRFFLMFPKSIIW
SPOT peptide array binding signal intensity (CaNbp2): 676
SPOT peptide array binding signal intensity (CaRvs167): 89.2
SPOT peptide array binding signal intensity (CaRvs167-3): 520
SPOT peptide array binding signal intensity (CaSho1): 484
SPOT peptide array binding signal intensity (CaSla1-D1-D2): 84.5
SPOT peptide array binding signal intensity (CaSla1-D3): 257
SPOT peptide array binding signal intensity (ScAbp1): 48
SPOT peptide array binding signal intensity (ScBbc1): 4.5
SPOT peptide array binding signal intensity (ScBem1-D1): 69
SPOT peptide array binding signal intensity (ScBzz1-D1): 42
SPOT peptide array binding signal intensity (ScBzz1-D2): 150
SPOT peptide array binding signal intensity (ScCyk3): 124
SPOT peptide array binding signal intensity (ScFus1): 819
SPOT peptide array binding signal intensity (ScHof1): 1.5
SPOT peptide array binding signal intensity (ScHse1): 1580
SPOT peptide array binding signal intensity (ScLsb1): 1
SPOT peptide array binding signal intensity (ScLsb2): ≤ 0
SPOT peptide array binding signal intensity (ScLsb3): 33
SPOT peptide array binding signal intensity (ScLsb4): 14.5
SPOT peptide array binding signal intensity (ScMyo3): ≤ 0
SPOT peptide array binding signal intensity (ScMyo5): 4
SPOT peptide array binding signal intensity (ScNbp2): 252
SPOT peptide array binding signal intensity (ScPex13): 15.5
SPOT peptide array binding signal intensity (ScRvs167): 14.5
SPOT peptide array binding signal intensity (ScSho1): 1060
SPOT peptide array binding signal intensity (ScSla1-D1-D2): 91.5
SPOT peptide array binding signal intensity (ScSla1-D3): 132
SPOT peptide array binding signal intensity (SpAbp1-D1): 69
SPOT peptide array binding signal intensity (SpBbc1): ≤ 0
SPOT peptide array binding signal intensity (SpBzz1-D1): 103
SPOT peptide array binding signal intensity (SpBzz1-D2): 0.5
SPOT peptide array binding signal intensity (SpCyk3): 9
SPOT peptide array binding signal intensity (SpHof1): 236
SPOT peptide array binding signal intensity (SpHof1-2): 36.5
SPOT peptide array binding signal intensity (SpHof1-3): 748
SPOT peptide array binding signal intensity (SpHse1): 972
SPOT peptide array binding signal intensity (SpLsb1): ≤ 0
SPOT peptide array binding signal intensity (SpLsb4): 38.5
SPOT peptide array binding signal intensity (SpMyo1): 3.5
SPOT peptide array binding signal intensity (SpNbp2): 515
SPOT peptide array binding signal intensity (SpPex13): 86
SPOT peptide array binding signal intensity (SpRvs167): 14.3
SPOT peptide array binding signal intensity (SpSla1-D1-D2): ≤ 0
SPOT peptide array binding signal intensity (SpSla1-D3): 39

NVLRKILEIPLHSFS
SPOT peptide array binding signal intensity (AgAbp1): 4
SPOT peptide array binding signal intensity (AgBbc1): ≤ 0
SPOT peptide array binding signal intensity (AgBem1-D1): ≤ 0
SPOT peptide array binding signal intensity (AgBzz1-D1): 5.5
SPOT peptide array binding signal intensity (AgBzz1-D2): 24.5
SPOT peptide array binding signal intensity (AgCyk3): ≤ 0
SPOT peptide array binding signal intensity (AgFus1): 29.5
SPOT peptide array binding signal intensity (AgHof1): ≤ 0
SPOT peptide array binding signal intensity (AgHse1): 2570
SPOT peptide array binding signal intensity (AgLsb1): 2
SPOT peptide array binding signal intensity (AgLsb4): 16
SPOT peptide array binding signal intensity (AgMyo5): ≤ 0
SPOT peptide array binding signal intensity (AgNbp2): ≤ 0
SPOT peptide array binding signal intensity (AgRvs167): 1
SPOT peptide array binding signal intensity (AgSho1): ≤ 0
SPOT peptide array binding signal intensity (AgSla1-D1-D2): ≤ 0
SPOT peptide array binding signal intensity (AgSla1-D3): 2
SPOT peptide array binding signal intensity (CaAbp1-D1): ≤ 0
SPOT peptide array binding signal intensity (CaAbp1-D2): ≤ 0
SPOT peptide array binding signal intensity (CaBbc1): ≤ 0
SPOT peptide array binding signal intensity (CaBem1-D1): ≤ 0
SPOT peptide array binding signal intensity (CaBzz1-D1): ≤ 0
SPOT peptide array binding signal intensity (CaBzz1-D2): ≤ 0
SPOT peptide array binding signal intensity (CaCyk3): ≤ 0
SPOT peptide array binding signal intensity (CaFus1): 1150
SPOT peptide array binding signal intensity (CaHof1): ≤ 0
SPOT peptide array binding signal intensity (CaHse1): 7
SPOT peptide array binding signal intensity (CaLsb1): 6
SPOT peptide array binding signal intensity (CaLsb4): ≤ 0
SPOT peptide array binding signal intensity (CaMyo5): ≤ 0
SPOT peptide array binding signal intensity (CaNbp2): 94.5
SPOT peptide array binding signal intensity (CaRvs167): ≤ 0
SPOT peptide array binding signal intensity (CaRvs167-3): 7.25
SPOT peptide array binding signal intensity (CaSho1): 75
SPOT peptide array binding signal intensity (CaSla1-D1-D2): ≤ 0
SPOT peptide array binding signal intensity (CaSla1-D3): ≤ 0
SPOT peptide array binding signal intensity (ScAbp1): 2
SPOT peptide array binding signal intensity (ScBbc1): ≤ 0
SPOT peptide array binding signal intensity (ScBem1-D1): ≤ 0
SPOT peptide array binding signal intensity (ScBzz1-D1): 12
SPOT peptide array binding signal intensity (ScBzz1-D2): 26
SPOT peptide array binding signal intensity (ScCyk3): 31
SPOT peptide array binding signal intensity (ScFus1): 123
SPOT peptide array binding signal intensity (ScHof1): ≤ 0
SPOT peptide array binding signal intensity (ScHse1): 1780
SPOT peptide array binding signal intensity (ScLsb1): 59.8
SPOT peptide array binding signal intensity (ScLsb2): ≤ 0
SPOT peptide array binding signal intensity (ScLsb3): ≤ 0
SPOT peptide array binding signal intensity (ScLsb4): ≤ 0
SPOT peptide array binding signal intensity (ScMyo3): 0.75
SPOT peptide array binding signal intensity (ScMyo5): ≤ 0
SPOT peptide array binding signal intensity (ScNbp2): 9.5
SPOT peptide array binding signal intensity (ScPex13): ≤ 0
SPOT peptide array binding signal intensity (ScRvs167): 0.833
SPOT peptide array binding signal intensity (ScSho1): 120
SPOT peptide array binding signal intensity (ScSla1-D1-D2): ≤ 0
SPOT peptide array binding signal intensity (ScSla1-D3): ≤ 0
SPOT peptide array binding signal intensity (SpAbp1-D1): ≤ 0
SPOT peptide array binding signal intensity (SpBbc1): 38
SPOT peptide array binding signal intensity (SpBzz1-D1): ≤ 0
